Results reported in PubChem BioAssay (EPA / NIEHS).
“And” between values parts separate entries of the source, which are not always exact repeats. Equal values may be shown once. Some structures have more than one record in an assay (separate samples or runs), and their calls can disagree. The source made the active and inactive calls. How the source made its calls: active means hit-call score of the fitted dose curve at least 0.9, where 1 is the maximum; inactive means score below 0.9.

assay: ATG_ERE_CIS: Attagene CIS-FACTORIAL HepG2 Assay for Estrogen Response Element (ERE) (AID 2282940); settings: HepG2 ERE cis-reporter, Attagene RNA transcript; actives raise or lower the signal
Protocol: ATG_CIS is a cell-based, multiplexed-readout assay that uses HepG2, a human liver cell line, with measurements taken at 24 hours after chemical dosing in a 24-well plate.ATG_ERE_CIS is one of 52 assay component(s) measured or calculated from the ATG_CIS assay. It is designed to make measurements of mRNA induction, a form of inducible reporter, as detected with fluorescence intensity signals by Reverse transcription polymerase chain reaction (RT-PCR) and Capillary electrophoresis technology.Data from the assay component ATG_ERE_CIS was analyzed into 1 assay endpoint. This assay endpoint, ATG_ERE_CIS, was analyzed with bidirectional fitting relative to DMSO as the negative control and baseline of activity. Using a type of inducible reporter, measures of mRNA for gain or loss-of-signal activity can be used to understand the reporter gene at the transcription factor-level as they relate to the gene ESR1. Furthermore, this assay endpoint can be referred to as a primary readout, because this assay has produced multiple assay endpoints where this one serves a reporter gene function. To generalize the intended target to other relatable targets, this assay endpoint is annotated to the nuclear receptor intended target family, where the subfamily is steroidal.
Human liver HepG2 cells are transiently transfected with multiple reporter transcription units (MRTUs) in 6-well plates using FuGene 6 reagent (Roche; 3 ml FuGene/1 mg DNA). The MRTU constructs are regulated by a cis-regulating element (promoter). […] A major difference between the CIS and TRANS system is that in CIS activities of endogenous TFs are measured, whereas the TRANS assay evaluates changes in activities of exogenous, chimeric NR-Gal4 proteins. […] At the end of 24 hour incubation, total RNA was isolated using TriZol reagent (Invitrogen). The isolated RNA is then reverse-transcribed using oligo(dT) primer and Mo-MLV reverse transcriptase (Invitrogen) with DNAse I (Ambion) treatment for 30 min. The one-tenth of the produced cDNA was amplified by PCR using Taq DNA polymerase (Invitrogen) and two reporter sequence-specific primers. The PCR products were fluorescently labeled by primer extension with 6-arboxyfluorescein (6-FAM) 5'-labeled reporter sequence-specific primer (2 min at 95 C, 20 s at 68 C and 10 min at 72 C) and these products were digested with 5U of HpaI (New England Biolabs) for 2h at 37 C. The fragments were purified using Qiaquick PCR columns (Qiagen), analyzed on an ABI 3130xL genetic analyzer (Applied Biosystems) with peak positions identified by using a set of X-rhodamine (ROX)-labeled MapMarker1000 molecular weight standards (BioVentures). The raw capillary electrophoresis data was processed using Attagraph software (Attagene).

SMILES	outcome	AC50
CCCCN(CC)C(=O)SCCC	inactive	
COC(=O)C(F)(F)C(F)(F)OC(F)(C(F)(F)F)C(F)(F)OC(F)=C(F)F (stereo not given)		303 nM (active) and 563 nM (active) and 514 nM (active)
O=C(O)C(F)(F)OC(F)(F)C(F)(F)OC(F)(F)C(=O)O	inactive	
CCOc1ccc(C(C)(C)COCc2cccc(Oc3ccccc3)c2)cc1	inactive	
Cc1c([N+](=O)[O-])cc2c(c1[N+](=O)[O-])C(C)(C)CC2(C)C	inactive	
O=C(O)C(F)(F)C(F)(F)C(=O)O	inactive	
FC(F)(F)C(F)(C(F)(F)F)C(F)(F)C(F)(F)CC1CO1 (stereo not given)	inactive	
FC(F)(F)c1ccc(Cl)cc1	inactive	
N#Cc1ccc(O)cc1	inactive	
CCCCOCCOP(=O)(OCCOCCCC)OCCOCCCC	inactive	
O=[N+]([O-])c1cc(Cl)ccc1Cl	inactive	
COP(N)(=S)OC	inactive	
c1nc[nH]n1		29 µM (active)
Cc1ccc2c(c1N)C(=O)c1ccccc1C2=O		5.24 µM (active)
O=C(O)CF	inactive	
NNC(N)=S	inactive	
CNC(=O)Oc1ccc(N(C)C)c(C)c1	inactive	
O=C(O)C(F)(F)OC(F)(F)C(F)(F)OC(F)(F)F	inactive	
CC(C)(C)c1ccccc1OP(=O)(Oc1ccccc1)Oc1ccccc1		12.4 µM (active)
C=CC(=O)OCC(F)(F)C(F)F	inactive	

SMILES	outcome	AC50
C/C(=N\NC(=O)Nc1cc(F)cc(F)c1)c1ncccc1C(=O)O	inactive	
Nc1ccc(Sc2ccc(N)cc2)cc1		14.4 µM (active)
CC(Cl)(Cl)C(=O)O	inactive	
CCN(CC)c1ccccc1	inactive	
O=C(O)C=CC(F)(C(F)(F)F)C(F)(F)F	inactive	
NC(=O)C(F)(F)C(F)(F)F	inactive	
CCOP(=S)(NC(C)C)Oc1ccccc1C(=O)OC(C)C (stereo not given)		11.3 µM (active)
CCOP(=O)(O)C(N)=O	inactive	
O=[N+]([O-])c1ccccc1		52.7 µM (active)
CCCN(CCC)c1c([N+](=O)[O-])cc(C(C)C)cc1[N+](=O)[O-]	inactive	
CCNc1nc(Cl)nc(NC(C)(C)C)n1		8.92 µM (active)
OCC(F)(F)OC(F)(F)C(F)(F)OC(F)(F)C(F)(F)OC(F)(F)F	inactive	5.62 µM (active)
CC(=O)c1ccc(-c2ccccc2)cc1		6.56 µM (active)
CN(C)C(=O)Cl	inactive	
Cc1ccc(N)cc1N	inactive	
N#Cc1cc([N+](=O)[O-])ccc1N	inactive	
Clc1ccc(Oc2ccccc2)cc1		88.4 µM (active)
CC1=C(C(=O)Nc2ccccc2)S(=O)(=O)CCO1	inactive	
O=c1ssc(Cl)c1Cl	inactive	
